Assay outcomes deposited in PubChem BioAssay by several laboratories.
Sampled rows, rich in hits. Any-hit rate of the full collection: about 2%.
ADAM10 inh: inhibitors of human ADAM10. O14672. 370,000 compounds, 0.62% hits. inhibition, % at 7 µM. recombinant ADAM10, EDANS/DABCYL FRET peptide cleavage, 3 h;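 active = inhibition above a per-campaign cutoff equal to the mean of compounds falling between control-based bounds plus 3 SD, cut at about 20% in these data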;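 note: 0% = DMSO wells while the 100% control is not disclosed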
ADAM17 inh: inhibits human ADAM17. AID 720648. recombinant ADAM17, EDANS/DABCYL FRET peptide cleavage. P78536. inhibition, % at 6.95 µM. 370,000 compounds, 0.83% hits;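 active = inhibition above the mean of compounds lying between control limits plus 3 SD, set per campaign, cut at about 8.5% in these data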;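 note: 0% = DMSO-only wells as the low control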
NPR2 activator: GC-B (human) receptor activation. activation, % at 10 µM. P20594. 370,000 compounds, 0.11% hits. HEK293-GC-B cells, CNP EC30, cGMP TR-FRET; 0% at EC30 CNP, 100% saturating CNP;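 active = activation at 10 µM reaching about 35% in either raw or pattern-adjusted values, limit read from the data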
GC-A act: GC-A (human) enzyme activation; activation, % at 10 µM; HEK293 GC-A cells, cGMP TR-FRET, EC30 ANP; 0% at EC30 ANP, 100% saturating ANP; 370,000 compounds, 0.14% hits; in the data active = activation above about 40%
Target sequence (P16066 whole entry, looked up): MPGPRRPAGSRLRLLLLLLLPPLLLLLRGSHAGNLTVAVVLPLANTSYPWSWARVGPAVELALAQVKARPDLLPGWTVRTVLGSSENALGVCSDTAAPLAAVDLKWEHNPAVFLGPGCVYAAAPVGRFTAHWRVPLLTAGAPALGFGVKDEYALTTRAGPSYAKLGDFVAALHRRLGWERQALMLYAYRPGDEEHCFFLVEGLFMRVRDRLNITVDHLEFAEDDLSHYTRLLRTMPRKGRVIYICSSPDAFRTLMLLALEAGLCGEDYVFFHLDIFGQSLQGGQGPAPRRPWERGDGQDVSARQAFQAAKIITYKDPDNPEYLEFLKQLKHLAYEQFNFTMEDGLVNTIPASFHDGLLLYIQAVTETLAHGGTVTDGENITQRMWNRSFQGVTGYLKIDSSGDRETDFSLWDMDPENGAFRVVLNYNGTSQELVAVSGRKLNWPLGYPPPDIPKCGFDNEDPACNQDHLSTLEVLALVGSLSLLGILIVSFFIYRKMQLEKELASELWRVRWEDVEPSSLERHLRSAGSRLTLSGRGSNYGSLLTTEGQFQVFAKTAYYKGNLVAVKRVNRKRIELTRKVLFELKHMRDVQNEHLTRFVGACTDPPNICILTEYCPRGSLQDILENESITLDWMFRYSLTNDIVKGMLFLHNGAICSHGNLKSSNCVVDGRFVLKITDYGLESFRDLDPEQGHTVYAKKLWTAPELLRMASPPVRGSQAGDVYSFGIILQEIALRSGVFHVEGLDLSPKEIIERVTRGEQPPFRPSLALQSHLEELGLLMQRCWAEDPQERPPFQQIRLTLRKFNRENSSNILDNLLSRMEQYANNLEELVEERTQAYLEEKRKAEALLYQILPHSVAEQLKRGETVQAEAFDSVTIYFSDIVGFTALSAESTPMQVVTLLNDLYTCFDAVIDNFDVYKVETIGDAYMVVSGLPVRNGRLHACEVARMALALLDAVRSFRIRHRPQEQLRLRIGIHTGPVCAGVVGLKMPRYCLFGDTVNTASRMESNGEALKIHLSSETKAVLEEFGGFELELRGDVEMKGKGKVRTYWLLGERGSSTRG
FAS TE block: blocks the thioesterase domain of human fatty acid synthase | AID 602261 | recombinant FAS-TE, OMFH fluorogenic substrate, fluorescence endpoint | inhibition, % at 15 µM | 360,000 compounds, 0.67% hits | P49327;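 active = compounds whose normalised, plate-corrected inhibition of enzyme fluorescence in the single-dose primary screen is 50% or more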;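 note: 0% = DMSO with enzyme and 100% = substrate without enzyme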
* marks the source's active call; other numbers are inactive results; . = no result shown.

SMILES	ADAM10 inh	ADAM17 inh	NPR2 activator	GC-A act	FAS TE block
CC1CCN(c2ccc(C(=O)O)cc2NS(=O)(=O)c2cccc3cccnc23)CC1	-7	-4	4	0	.
O=C1OCCC1Sc1nnnn1-c1ccc(Cl)cc1 (centres undefined)	-14	-8	19	65*	5
C#CCN1CC(N(C)CCOC(=O)c2ccc(C(C)(C)C)cc2)CS1(=O)=O (centres undefined)	2	-5	0	0	.
C=CCNc1nc(=S)[nH]c2cc(OC)c(OC)cc12	-14	-4	37*	41*	-8
COC(=O)[C@]12C[C@H](CC(=O)N3CCC(c4ccccc4)CC3)C(=O)N(Cc3ccc(Cl)cc3Cl)C1=C[C@H](C1CCCC1)O[C@@H]2C	-7	-5	4	-2	.
CCOC(=O)[C@@]12CN(C(=O)OC(C)(C)C)CC=C1N(Cc1ccc(OC)cc1)C(=O)[C@H]2CC(=O)NCc1cccc2ccccc12	-1	0	-2	2	.
O=C(OCn1ncc(Cl)c(Cl)c1=O)c1ccccc1Cl	6	-2	33	43*	24
Nc1nc2c(ncn2[C@@H]2O[C@H](C(=O)NCCCN3CCCC3=O)[C@@H](O)[C@H]2O)c(=O)[nH]1	-9	-5	45*	49*	.
Cc1cccc(NC(=O)c2nc[nH]c2C(=O)NCCCCCNC(=O)OC(C)(C)C)c1	-2	0	-4	-4	10
C[C@H](CO)N1C[C@H](C)[C@@H](CN(C)C(=O)Nc2ccc(C(F)(F)F)cc2)Oc2ccc(NC(=O)Nc3ccc(C(F)(F)F)cc3)cc2C1=O	26*	13*	4	2	21
COC(=O)[C@]12C[C@H](CC(=O)NCc3ccc(C)o3)C(=O)N(Cc3ccco3)C1=C[C@H](C(C)C)O[C@@H]2C1CC1	3	-1	-6	-2	.
CC(Nc1nc(-c2ccc(Cl)cc2)cs1)c1nc2cc(Cl)c(N3CCCCC3)cc2n1CCOCCO (centres undefined)	22*	7	-5	-4	24
N#CC1=C(N)Oc2cc(N)ccc2C1c1cccc(F)c1 (centres undefined)	7	-4	-2	43*	0
CCOC(=O)c1ccccc1NC(=O)COC(=O)c1ccc(OCC(=O)N2CCOCC2)c(OCC)c1	-8	4	35*	24	1
O=C(N/N=C\c1ccc([N+](=O)[O-])o1)c1cncc(Br)c1	-12	-5	0	-3	1
COc1cc(-c2nc(C(=O)NCC3CCCO3)cc3c2[nH]c2ccccc23)cc(OC)c1OC (centres undefined)	-462	-111	59*	53*	18
COc1ccc(NC(=O)CN2CCN(c3nc(-c4cccc(OC)c4)cs3)CC2)cc1	20*	9	-1	-8	18
Cc1cccc(Nc2nc3c(c(=O)n(C)c(=O)n3C)n2Cc2ccccc2)c1	6	0	47*	53*	1
CC1CCCN(CCC(=O)c2ccccc2)C1 (centres undefined)	-5	2	-1	67*	-13
Cc1ccc(S(=O)(=O)N2CCC(=O)N(CCOCc3ccc(C(F)(F)F)cc3)CC2)cc1	6	10*	0	0	22
CC(=O)Nc1ccc(Nc2c3c4c(cccc4n(C)c2=O)C(=O)c2ccccc2-3)cc1	-5	-1	38*	28	-42
O=C(NCCc1c[nH]c2ccccc12)OCc1cn(Cc2ccc(C(F)(F)F)cc2)nn1	8	3	-5	-4	.
COc1ccc(NC(=O)N(C)C[C@H]2Oc3c(NC(=O)NC(C)C)cccc3C(=O)N([C@H](C)CO)C[C@@H]2C)cc1	-3	4	1	2	-12
CCCC[C@@H]1C(=O)N2N=Cc3ccccc3[C@H]2N2N=Cc3ccccc3[C@@H]12	1	0	-6	1	.
Cc1cnc(NC(=O)CSc2nnc(COc3c(C)cccc3C)o2)s1	-11	-2	97*	1	8
SMILES	ADAM10 inh	ADAM17 inh	NPR2 activator	GC-A act	FAS TE block
Cc1cc(=O)[nH]c(SCC(=O)Nc2ccc(F)c(F)c2)n1	-7	-1	-8	0	.
C=C1C(=O)[C@]23C[C@H]1CC[C@H]2[C@]1(C)CCC[C@@](C)(C(=O)OC)[C@H]1C[C@@H]3O	1	-2	38*	19	.
Cc1c(Cl)ccc2sc(NC(=O)C3CC3)nc12	-4	5	-7	55*	4
COc1ccc(S[C@]2(C(=O)N(C)C)CC(=O)N(c3ccsc3)[C@@H]2c2ccc(OC)cc2)cc1	6	3	0	-4	.
COc1ccc(C(=O)CSc2nnc(-c3ccccc3)n2-c2ccc(Cl)cc2)cc1	0	2	-15	-7	.
CCOC(=O)[C@@H]1[C@H]2COc3ccc(Br)cc3[C@H]2N2C(=O)N(c3ccc(C(F)(F)F)cc3)C(=O)[C@]12C	24*	5	-1	3	42
C=CCOC(=O)C1=C(C)NC(=S)NC1/C=C/c1ccccc1 (centres undefined)	-2	-3	-2	43*	-3
CC(C)CC(COCc1ccc([N+](=O)[O-])cc1)N1CCN(C(=O)c2ccc(C(F)(F)F)cc2)CCC1=O (centres undefined)	8	1	-1	-1	57*
CCN(CC)c1ccc(C(=C2C=CC(=[N+](CC)CC)C=C2)c2ccccc2)cc1	-16	4	39*	-44	82*
O=C(CSc1nnc(-c2ccccc2)n1-c1ccccc1)NN=Cc1ccc(-c2ccccc2)cc1	-4	-3	4	-8	.
COCC(=O)Nc1ncc(S(=O)(=O)c2ccc([N+](=O)[O-])cc2)s1	-2	-5	8	0	0
O=C(N=C1N=C2C=CC(Br)=CN2Cc2ccccc21)c1ccc([N+](=O)[O-])cc1[N+](=O)[O-]	18	9.1*	-9	0	45
O=C1C=C(c2ccc(F)cc2OCc2ccccc2)C[C@@H](c2ccc3c(c2)OCO3)C1	-3	-3	39*	30	28
NC(=O)CCCn1c(C(=O)c2cc(Cl)c(N)c(Cl)c2)c2ccc([N+](=O)[O-])cc2[n+]1[O-]	-1	2	58*	-6	-7
CC1(Cc2ccc(C(F)(F)F)nc2)C(=O)Nc2cc(-c3ccccc3Cl)ccc21 (centres undefined)	-6	-1	2	42*	25
O=C(c1cnn2c(C(F)(F)F)cc(-c3ccc4c(c3)OCO4)nc12)N1CCCCC1	-8	-5	49*	44*	10
COc1cc(CNc2ncnc3c2ncn3[C@H]2CN(Cc3cccc(C(F)(F)F)c3)C[C@@H](COC(C)=O)O2)cc(OC)c1OC	10	6	-1	0	15
COc1ccc2c(c1)[C@H]1[C@H](CO2)[C@H](c2ccccc2)[C@]2(C)C(=O)Nc3cc(Cl)ccc3C(=O)N12	.	.	.	.	89*
NC1=[N+](Cc2ccccc2)C(Cc2ccccc2)C2C(=C3CCCCC3n3c(=O)n(-c4ccccc4)c(=O)n32)N1 (centres undefined)	-5	-1	-10	-23	.
COc1cc(C(NC(=O)C(F)(F)F)C2CCCC=C2c2ccccc2)cc(OC)c1OC (centres undefined)	-6	-2	-23	-18	.
O=C(COC(=O)/C=C/c1cccc(Cl)c1)Nc1ccc(N2CCOCC2)cc1	-5	-5	-9	0	0
Cc1nc2c(N=Nc3ccccc3F)c(N)nn2c(N)c1C#N	-15	-8	-2	43*	-2
CN(C)CCNc1ncnc2c1sc1nc(N3CCCC3)c3c(c12)CC(C)(C)OC3	-18	-5	9	16	2
CC1(C)Cc2c(c(N3CCOCC3)nc3sc4c(NCc5ccco5)nnnc4c23)CS1	5	-2	48*	55*	15
O=C(CN[C@@H](Cc1c[nH]c2ccccc12)C(=O)NCCc1c[nH]c2ccccc12)NC1CCCCC1	4	0	-3	-1	.
COc1ccc(-c2cnc(N)nc2-c2ccc(OCc3ccccc3)cc2O)cc1	3	0	-4	3	27
COC(=O)c1nn(-c2ccccc2)c(Sc2ccc(C)cc2)c1/C=N/O	-2	-1	-9	56*	-14
